Source: the supplement of paper PMC6522484
± gives the standard deviation of the averaged measurements.

Columns and labels:
[1] = test system: DLD1; test: cell viability (CellTiter-Glo) relative to plate median (fraction of plate median); higher = more viable cells; conditions: 5 µM; treatment time 24 h; reporter: 7TFP
Outline: (§1)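 Each entry is a luminescence signal normalised to the plate median, averaged over independent replicates. The replicate count was two, and the cells were colorectal cancer lines with stable lentiviral TCF/Wnt firefly luciferase reporters exposed to library compounds at a final 5 µM for 24 h. Firefly luciferase and CellTiterGlo were measured on parallel plates.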

[2] = test system: HCT116; test: as above; conditions: 5 µM; treatment time 24 h; reporter: TCF4/Wnt
Outline: as §1

[3] = test system: SW480; test: as above; conditions: 5 µM; treatment time 24 h; reporter: 7TFP
Outline: as §1

[4] = test system: DLD1; test: TCF/Wnt firefly luciferase reporter signal relative to plate median (fraction of plate median); higher = higher Wnt reporter signal; conditions: 5 µM; treatment time 24 h; reporter: 7TFP
Outline: as §1

[5] = test system: SW480; test: as above; conditions: 5 µM; treatment time 24 h; reporter: 7TFP
Outline: as §1

SMILES	cell viability [1]	cell viability [2]	cell viability [3]	TCF/Wnt firefly luciferase reporter signal [4]	TCF/Wnt firefly luciferase reporter signal [5]
C=C(CC[C@@H](C(=O)O)[C@H]1CC[C@@]2(C)C3=C(CC[C@]12C)[C@@]1(C)CC[C@H](O)C(C)(C)[C@@H]1CC3)C(C)C [Eburicoic acid]	0.994 ± 0.052	0.923 ± 0.15	1.01 ± 0.03	0.878 ± 0.023	0.983 ± 0.013
CC1=C(/C=C/C(C)=C/C=C/C(C)=C/CO)C(C)(C)CCC1	0.974 ± 0.079	1.15 ± 0.042	1.04 ± 0.042	1.14 ± 0.042	1.04 ± 0.057
C=C(C)[C@H]1COc2cc3oc(=O)ccc3cc2O1	1.1 ± 0.17	0.968 ± 0.026	1.09 ± 0.057	1.06 ± 0.092	1.1 ± 0.042
CC(Cc1cccc(C(F)(F)F)c1)NCCOC(=O)c1ccccc1 (stereo not given)	0.984 ± 0.023	0.993 ± 0.011	0.955 ± 0.032	1.22 ± 0.057	1.14 ± 0.021
C[C@H](CCC(=O)O)[C@H]1CC[C@H]2[C@@H]3CC[C@@H]4CCCC[C@]4(C)[C@H]3CC[C@]12C	0.984 ± 0.016	1.06 ± 0.035	1.06 ± 0.09	0.905 ± 0.044	1.03 ± 0.059
COc1cc(OC)c2c(=O)c(-c3ccccc3)c(C)oc2c1OC	1.07 ± 0.15	1.05 ± 0.078	1.01 ± 0.052	1 ± 0.069	0.9545 ± 0.00071
NCCC(=O)N[C@@H](Cc1c[nH]cn1)C(=O)O	1.08 ± 0.064	1.04 ± 0.021	1.01 ± 0.016	1.24 ± 0.092	1.17 ± 0.11
CN(Cc1cnc2nc(N)nc(N)c2n1)c1ccc(C(=O)N[C@@H](CCC(=O)O)C(=O)O)cc1	0.475 ± 0.1	1.055 ± 0.0071	1.1	0.739 ± 0.3	1.07 ± 0.064
CC(=O)/N=c1/sc(S(N)(=O)=O)nn1C	0.987 ± 0.047	0.909 ± 0.13	1.01 ± 0.053	0.865 ± 0.1	1.08 ± 0.099
C[C@]12CC[C@@H]3c4ccc(O)cc4CC[C@H]3[C@@H]1CCC2=O	0.894 ± 0.038	1.05 ± 0.057	0.995 ± 0.064	1.15 ± 0.064	1.07 ± 0.085
O=c1oc2ccccc2c(O)c1Cc1c(O)c2ccccc2oc1=O	0.959 ± 0.037	0.979 ± 0.044	1.01 ± 0.028	1.18 ± 0.021	1.08 ± 0.05
O=c1oc(CO)c(CO)c2cccc(O)c12 [8-hydroxy-3,4-bis-(hydroxymethyl)-isocumarin]	0.91 ± 0.03	0.981 ± 0.098	0.967 ± 0.038	1.09 ± 0.092	1.05 ± 0.057
C[C@]1(OC(=O)/C=C/c2ccccc2)C[C@@H](O)[C@]2(O)C=CO[C@@H](O[C@@H]3O[C@H](CO)[C@@H](O)[C@H](O)[C@H]3O)[C@@H]21	1.035 ± 0.0071	1.02 ± 0.11	1.06 ± 0.05	1.12 ± 0.028	1.03 ± 0.05
C[C@@H]1C[C@H]2O[C@@H]2/C=C\C=C\C(=O)Cc2c(Cl)c(O)cc(O)c2C(=O)O1 [Radicicol]	1.07 ± 0.035	0.802 ± 0.086	1.07 ± 0.099	0.898 ± 0.16	0.785 ± 0.035
Cc1cc(O)c(C=O)c2c1C(=O)Oc1c(COC(=O)/C=C/C(=O)O)c(O)c(C(=O)O)c(C)c1O2	0.992 ± 0.026	1.05 ± 0.021	0.966 ± 0.011	0.933 ± 0.12	0.939 ± 0.12
